The list is not random: actives were taken first. Their share in the collection is about 2.6%.
CRFBP-R2 block – antagonists of CRF-BP/CRF-R2 complex, primary screen, cell-based, HEK293, calcium dye fluorescence, uHTS. CRF-induced calcium fluorescence. inhibition, % at 11.8 µM. 350,000 tested, 0.59% active. AID 588475, 2011;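 active = inhibition of the ligand-induced calcium signal above about 50% at the single tested concentration, limit read from the data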
IDE act – human IDE activators in live cells, primary screen, fluorescence polarization, HEK cells, FAbeta-B substrate; 340,000 tested, 0.073% active; FAbeta-B cleavage; 0% vehicle, 100% cell-free pure enzyme wells; AID 493087, 2011; Insulin-degrading enzyme (Homo sapiens), P14735; activation, % at 5.96 µM;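 active = activation above the mean of all tested compounds plus 3 SD, set per screening campaign, cut at about 17% in these data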
Myeloid diff MLP – induction of myeloid progenitor differentiation, primary screen, cell-based, flow cytometry, MLPCN library. ER-HoxA9 myeloid progenitors, lysozyme-GFP differentiation. calls only at 10 µM. 360,000 tested, 1% active;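 active = normalized GFP-positive differentiation at or above the plate's own cutoff, the solvent-only control mean plus 3 SD; inconclusive = no clear call, values can overlap the other calls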;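 also: cells exposed to compound for four days before flow analysis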
CRFBP-R2 agonist – agonists of CRF-BP/CRF-R2 complex, primary screen, cell-based, HEK293, calcium dye fluorescence, uHTS; CRF-binding protein / CRF receptor 2 complex (human); calcium dye fluorescence (FLIPR); percent of saturating CRF peptide response; activation, % at 13.2 µM; 350,000 tested, 0.46% active; AID 588473, 2011;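 active = activation of at least 50%, plus an integration ratio under a set limit after plate pattern correction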;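 also: plate controls were neutral control wells without compound for no effect and CRF at EC100 for full effect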
IDE inh – human IDE inhibitors in live cells, primary screen, fluorescence polarization, HEK cells, FAbetaB substrate. inhibition, % at 5.59 µM. Insulin-degrading enzyme (Homo sapiens), P14735. FAbetaB cleavage. AID 434962, 2010. 320,000 tested, 0.41% active;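 active = percent inhibition above the average of all tested compounds plus 3 SD, set per screening campaign, cut at about 16% in these data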;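 also: IDE supplied by intact live HEK cells; FP after avidin binding of uncleaved biotin substrate so inhibition keeps polarization high; 0% = DMSO wells and 100% = 60 µM reference IDE inhibitor Ii1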
TPT1 inh – Candida albicans TPT1 enzyme inhibitors, primary screen, biochemical, fluorescence polarization; inhibition, % at 5 µM; AID 1962, 2009; recombinant caTPT1, FP RNA substrate dephosphorylation; tRNA 2'-phosphotransferase TPT1 (Candida albicans SC5314); 300,000 tested, 0.81% active;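 active = inhibition above the mean of all tested compounds plus 3 SD, set per screening campaign, cut at about 24% in these data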;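 also: plate controls were DMSO alone for no effect and ferristatin control at 100 nM for full effect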
caTPT1 confirm – Candida albicans TPT1 inhibitors, confirmation, biochemical, fluorescence polarization, triplicate; recombinant caTPT1, RNase T1 coupled; 2,400 tested, 74% active; inhibition, % at 5 µM; AID 2149, 2009; shares compounds with TPT1 inh;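 active = inhibition above the primary screen limit, the mean inhibition of all tested compounds plus 3 SD, cut at about 25% in these data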
RNase T1 counter – RNase T1 inhibitors, counter-screen for TPT1 inhibitor project, biochemical, fluorescence polarization; 2,400 tested, 83% active; shares compounds with TPT1 inh; inhibition, % at 5 µM; RNase T1 cleavage, 1536-well; AID 2153, 2009;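 active = inhibition above the solvent-only control well mean plus 3 SD, limit set per screening run, cut at about 23% in these data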;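 also: plate controls were DMSO wells with enzyme for no effect and wells without RNase T1 for full effect; inhibitors block cleavage so intact labeled substrate keeps polarization high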
Target sequence (P00651 whole entry, looked up): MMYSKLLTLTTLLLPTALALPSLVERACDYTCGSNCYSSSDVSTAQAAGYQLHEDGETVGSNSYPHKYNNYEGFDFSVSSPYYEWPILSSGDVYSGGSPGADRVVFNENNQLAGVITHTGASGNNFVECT
* hit, by the source's call; i = inactive; ? = inconclusive; · = not tested or not shown; + = active, no number.

SMILES | CRFBP-R2 block | IDE act | Myeloid diff MLP | CRFBP-R2 agonist | IDE inh | TPT1 inh | caTPT1 confirm | RNase T1 counter
CCn1c2ccc(Cl)cc2c2nc3ccccc3nc21 | -6 | · | · | 3 | 1 | 0 | · | ·
Cc1ccc(CSCC(=O)N(C)CC(=O)Nc2c(Cl)cccc2Cl)cc1 | -5 | -4 | i | 0 | -2 | -5 | · | ·
COc1ccccc1C(=O)Nc1ccnn1C1CCN(CCCC2CCCC2)CC1 | -18 | -2 | ? | 0 | 8 | -1 | · | ·
CCN1CCN(c2ccc(S(=O)(=O)N3CCCCC3)cc2NC(=O)/C=C/c2ccc(F)cc2)CC1 | -22 | -1 | i | 1 | -1 | -8 | · | ·
CCn1c(SCC(=O)c2c[nH]c3ccccc23)nnc1-c1cccs1 | -53 | -3 | + | 3 | 4 | 25* | 25* | 35*
Cc1cccc(/N=C/c2sc3ccccc3c2O)n1 | -40 | 3 | i | 36 | 1 | 85* | 29* | 40*
COc1ccc(Cc2nc(-c3ccc(Br)cc3)no2)cc1 | 5 | 1 | i | 0 | 5 | -2 | · | ·
CCOc1cc(NC(=S)NCC2CCCO2)c(OCC)cc1NC(=O)c1ccc(OC)cc1 (stereo not given) | -1 | 3 | i | -2 | -5 | -1 | · | ·
O=C(NCc1ccco1)c1cc([N+](=O)[O-])ccc1Cl | 8 | 3 | i | 2 | 6 | 4 | · | ·
Cc1ccc(CNc2ccc3c(c2)OCO3)c(C)c1 | · | · | · | · | 10 | 26* | 20 | 35*
O=C1S/C(=C\c2ccc(N3CCOCC3)o2)C(=O)N1Cc1ccc(F)cc1 | -9 | -29 | i | 32 | 7 | 142* | 168* | 165*
Cc1cccc(NC(=O)Cc2coc3ccc4ccccc4c23)n1 | -12 | 2 | i | 0 | -3 | -2 | · | ·
O=C(NNC(=O)c1ccccc1-n1cccc1)c1cncc(Br)c1 | -2 | 0 | i | 0 | 2 | · | · | ·
CSCCC(NC(=O)c1ccco1)C(=O)N1CCCCCCC1 (stereo not given) | 4 | -1 | i | -1 | -5 | 0 | · | ·
C/C(=N\Nc1ccc([N+](=O)[O-])cc1)c1ccc(N2CCOCC2)cc1 | -22 | 2 | i | 13 | -3 | 31* | 46* | 53*
O=C(C=Cc1ccccc1Cl)c1ccccc1 | 17 | -1 | i | -4 | · | · | · | ·
CCc1ccc(C2C(C#N)=C(N)SC(N)=C2C#N)cc1 | -26 | -4 | i | 50* | 4 | 106* | 73* | 86*
C/C(=N\NC(=O)c1ccoc1C)c1cccc2ccccc12 | 1 | -4 | i | 0 | 8 | -4 | · | ·
CC(C)(C)c1cnnn1-c1ccc(/C=N/Nc2ccc([N+](=O)[O-])cc2)cc1 | -52 | -3 | i | 9 | 1 | 26* | 40* | 53*
COc1ccc(-n2nc(C(=O)NCC(=O)O)c3ccccc3c2=O)cc1 | -1 | -1 | i | -1 | -2 | -1 | · | ·
O=C(/C=C/c1ccc2ccccc2n1)c1cc(Cl)ccc1O | 1 | 1 | + | 2 | 7 | 44* | 46* | 59*
O=C(Nc1ccncc1)C1(c2ccccc2)CCCC1 | -14 | 1 | i | -2 | 0 | 1 | · | ·
CC(C)CC1C(C#N)=C(N)SC(N)=C1C#N | -56 | -7 | i | 50* | 13 | 70* | 87* | 95*
CN(C)S(=O)(=O)c1cccc(C(=O)Nc2ccc(Cl)cn2)c1 | -13 | 5 | i | 0 | -1 | 27* | 8 | 8
O=S1(=O)N=C(N2CCN(Cc3ccc4c(c3)OCO4)CC2)c2ccccc21 | -8 | -2 | i | 0 | -2 | 1 | · | ·
SMILES | CRFBP-R2 block | IDE act | Myeloid diff MLP | CRFBP-R2 agonist | IDE inh | TPT1 inh | caTPT1 confirm | RNase T1 counter
O=C1/C(=C/Nc2ccc3c(c2)OCO3)CCc2ccccc21 | -13 | -2 | i | 2 | 7 | 83* | 57* | 74*
COc1ccc(C#Cc2cccc(-c3nc(C(=O)N4CCN(C)CC4)cc4c3[C@H](CCO)N(S(=O)C(C)(C)C)C4)c2)cc1OC (stereo not given in full) | · | · | i | · | · | · | · | ·
COc1cc([N+](=O)[O-])ccc1NC(=O)CN(C)C | 6 | 1 | i | 0 | -5 | 26* | 2 | 8
CCOC(=O)Cn1cnc2sc3c(c2c1=O)CCC3 | 4 | 1 | i | 0 | -2 | 36* | 15 | 23*
CCOc1ccc(CCN2C(=S)N([C@@H](Cc3ccc(O)cc3)CN3CCCC3CN3C(=S)NC[C@@H]3Cc3ccc(O)cc3)C[C@@H]2CC(C)C)cc1 (stereo not given in full) | 1 | 4 | i | -1 | · | · | · | ·
COc1ccc(C(=O)C[C@@H]2OC[C@H](C(C)C)N2S(=O)(=O)c2ccc(C)cc2)cc1OC | · | · | i | · | · | · | · | ·
Cc1ccc(C)c(C(=O)Nc2nc3ccccc3[nH]2)c1 | -6 | 0 | i | 1 | -2 | 25* | 9 | 15
O=C(COC(=O)c1c2c(nc3ccccc13)/C(=C/c1ccco1)CC2)NC1CCCC1 | -10 | -4 | i | 4 | · | · | · | ·
CC1=C(C(=O)c2ccccc2)C(c2ccc(N3CCOCC3)cc2)NC(=O)N1 (stereo not given) | -17 | 2 | i | 7 | 1 | 28* | 39* | 51*
CN(C(=O)CSc1cc(Cl)ccc1Cl)C1CCS(=O)(=O)C1 (stereo not given) | -7 | 3 | i | 0 | 7 | · | · | ·
CCOC(=O)c1c(/N=C/N(C)C)sc(/C=N/Nc2ccccc2)c1-c1ccccc1Cl | 0 | -3 | i | 0 | 2 | 35* | 40* | 52*
CC(C)c1ccc(-c2nc(N3CCCCC3)[nH]c(=O)c2C#N)cc1 | 37 | 5 | i | -1 | -2 | -1 | · | ·
N#CC1=C(N)SC(N)=C(C#N)C1c1ccc(C(F)(F)F)cc1 | · | · | · | · | 5 | 20 | · | ·
CN(C)c1ccc(/C=C/c2ccc3ccccc3[n+]2C)cc1 | -4 | 0 | · | -3 | 4 | 5 | · | ·
COc1ccc2c(C(=O)NCCCCO)c(-c3ccc(S(C)(=O)=O)cc3)sc2c1 | 1 | 4 | i | 0 | 2 | · | · | ·
CCc1nc2ccc(C(=O)Nc3cc(-c4ccccc4)ccc3OC)cn2c1N(C)Cc1ccc(OC)cc1 | · | · | i | · | · | · | · | ·
CC(=O)Oc1cccc(N2C(=O)c3cccc4c([N+](=O)[O-])ccc(c34)C2=O)c1 | 31 | -8 | ? | 5 | 12 | 43* | 43* | 59*
